AmpC detergent = inhibitors of E. coli AmpC beta-lactamase with detergent | Potency, µM (series often up to 114 µM), inactives show at the top dose activity change, negative = inhibition, hits mostly inhibitors | AmpC hydrolysis of nitrocefin, absorbance 480 nm, 0.01% Triton | AID 485294 | 0.041% of 370,000 active;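 note: potency is the fitted concentration of half-maximal effect; 0% = no-compound wells and -100% = no-enzyme wells; nearly all actives have a fitted effect of over 25% in size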
Target sequence (P00811 whole entry, looked up): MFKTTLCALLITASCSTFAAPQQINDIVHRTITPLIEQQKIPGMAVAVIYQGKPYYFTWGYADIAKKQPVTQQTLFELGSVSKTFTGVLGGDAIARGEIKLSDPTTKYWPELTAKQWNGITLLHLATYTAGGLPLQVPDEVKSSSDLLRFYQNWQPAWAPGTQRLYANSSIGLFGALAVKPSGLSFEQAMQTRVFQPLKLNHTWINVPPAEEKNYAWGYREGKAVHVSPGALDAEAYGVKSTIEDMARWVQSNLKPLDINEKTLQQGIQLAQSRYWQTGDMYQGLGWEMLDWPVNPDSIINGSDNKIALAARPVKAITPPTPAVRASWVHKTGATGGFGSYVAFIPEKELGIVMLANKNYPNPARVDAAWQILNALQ
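20 mM phosphate pH 7.0 + 0.01% (detergent screen) or 0.0001% Triton X-100; 5.3 nM AmpC reagent; cpd preinc 15 min RT; nitrocefin (800 uM stock) to start; A480 q20 s × 4 min; Activity was normalised to no-enzyme and no-compound control wells.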
SARS PLpro yeast-1 = SARS-CoV PLP inhibition in yeast | S. cerevisiae expressing SARS-CoV PLpro, growth rescue | Potency, µM (series often up to 32.9 µM), for inactives: at the top dose activity, positive = growth rescue, actives largely listed as activators | 0.19% of 330,000 active | AID 485353; calls by dose curve; note: potency is the fitted concentration of half-maximal effect; 0% is about no effect; nearly all actives have a fitted effect of over 55% in size
AmpC no deterg = AmpC beta-lactamase inhibition without detergent; Potency, µM (series often up to 57.1 µM), for inactives: at the highest dose activity change, negative = inhibition, actives largely listed as inhibitors; P00811; 0.52% of 330,000 active; AmpC nitrocefin hydrolysis, absorbance 480 nm, 0.0001% Triton;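 note: potency is the fitted concentration of half-maximal effect; plate controls were no compound for no effect and no enzyme for full effect; nearly all actives have a fitted effect of over 20% in size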
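AmpC (5.3 nM in the dispensed reagent) in 20 mM phosphate pH 7.0 with 0.01% (detergent screen) or 0.0001% Triton X-100 was preincubated with compounds for 15 min at room temperature. Nitrocefin was then added from an 800 uM solution, and hydrolysis was followed at 480 nm.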
Vaccinia Venus = inhibitors of vaccinia virus (Venus reporter); Vaccinia virus Venus reporter expression, fluorescence; Potency, µM (highest dose often 36.5 µM), inactives show at the highest dose activity change, negative = inhibition, hits mostly inhibitors; 0.46% of 330,000 active; calls by dose curve; tested in A549 cells; note: potency is the fitted concentration of half-maximal effect; % is set by controls: 0 for no effect and ±100 for the full control effect; nearly all actives have a fitted effect of over 30% in size
VACV mCherry inh = vaccinia inhibition (mCherry reporter) | Potency, µM (top dose mostly 36.5 µM), for the others: top-dose activity change, negative = inhibition, usual class: inhibitors | Vaccinia virus mCherry reporter infection, fluorescence | AID 720579 | 0.63% of 310,000 active; calls by dose curve; tested in A549 cells; note: potency is the fitted concentration of half-maximal effect; % is set by controls: 0 for no effect and ±100 for the full control effect; nearly all actives have a fitted effect of over 35% in size
SARS PLpro yeast-2 = Validates SARS-CoV PLpro inhibitor hits in yeast. 19% of 1,000 active. shares compounds with SARS PLpro yeast-1. yeast expressing SARS-CoV PLpro, growth phenotype rescue. calls only; call rule not given here
* marks the source's active call; other numbers are inactive results; i = inactive; ? = inconclusive; nt = no result shown; + = active, no number. This is a sample that favours compounds with a hit; in the whole collection about 1.3% have one here. Unless noted, calls come from the whole dose curve; as a rule, active = well fitted curve in the direction sought with a large enough effect; inconclusive = small, poorly fitted or top-dose-only effect, or another doubt; inactive = no such curve, though single readings can be large; an effect the other way counts as inactive or inconclusive.

SMILES	AmpC detergent	SARS PLpro yeast-1	AmpC no deterg	Vaccinia Venus	VACV mCherry inh	SARS PLpro yeast-2
CC(CC(=O)Nc1ccc(F)c([N+](=O)[O-])c1)c1ccccc1 (configuration not stated)	?	?	-20.6%	-16.2%	-6.4%	i
CCNC(=S)NN(c1ccccc1)c1ccccc1	-8.2%	14.1µM*	-13.6%	-15.3%	i	+
Cc1ccc(CNc2nc(CN3CCCCC3c3cccnc3)nc3ccccc23)o1 (configuration not stated)	nt	nt	nt	-15.9%	-0.2%	nt
Cc1cccc2nc(CNC(=O)CN3Cc4ccccc4OC(c4ccccc4F)C3)cn12 (configuration not stated)	nt	nt	nt	4.5%	-3.2%	nt
COc1cc(C(=O)NC2CCN(Cc3nnnn3Cc3cccs3)CC2)cc(OC)c1OC	-6.2%	3.98µM*	63.9%	nt	nt	i
CC1(C(=O)NCc2ccccc2)CSCC(=O)N1CCOc1ccccc1 (configuration not stated)	nt	nt	nt	-6.4%	-13.7%	nt
Oc1c(CN2CCOCC2)cc(COCc2ccccc2)c2cccnc12	-6.1%	nt	31.3%	?	7.08µM*	+
CCN1C(=O)c2cccc3c(S(=O)(=O)Nc4ccccc4OC)ccc1c23	4.2%	?	20.9%	-28.0%	-5.3%	i
O=C(N=C1SCC(=O)N1c1ccccc1)c1ccco1	0.2%	?	-20.2%	21.5%	nt	i
CCCCn1c(N)c(N(CCOC)C(=O)c2cc(S(=O)(=O)N3CCCCC3)ccc2C)c(=O)[nH]c1=O	?	nt	-22.8%	1.9%	i	nt
COc1cc(N/N=C/c2ccccc2O)ncn1	-14.3%	8.91µM*	-24.5%	?	14.1µM*	?
COc1cccc(C(=O)NC(=S)NCc2ccco2)c1	-4.8%	?	-1.4%	-5.3%	-4.3%	+
CC1CCCC(NC(=O)NC(=O)CCl)C1C (configuration not stated)	14.9%	?	-1.1%	nt	nt	+
O=C(Cn1nc(Cl)nc1Cl)c1ccc2c(c1)OCCO2	?	11.2µM*	-20.8%	-5.3%	-9.2%	?
Cc1cc(C)cc(NC(=S)Nc2ccccn2)c1	-9.2%	3.16µM*	-36.7%	-11.2%	-14.1%	+
Cc1nn2c(=O)cc(COC(=O)c3ccc(NC(=O)c4cccc(Br)c4)cc3)nc2s1	-3.3%	nt	nt	-26.5%	-7.2%	nt
Cc1cc(Cl)ccc1OCC(=O)N/N=C1\CC2C=CCC12 (configuration not stated)	?	?	-36.5%	-12.7%	-5.5%	i
COc1cccc(N=CC2=C(O)CC(C)(C)CC2=O)c1	-11.4%	nt	2.6%	-27.5%	-23.4%	i
CC1CCN(c2c([N+](=O)[O-])nn(-c3ccc4c(c3)OCCO4)[n+]2[O-])CC1	1.8%	3.98µM*	0.0%	nt	nt	i
Cc1cc(C(=O)NCc2nc(-c3cccc(NC(=O)c4cc(C)oc4C)c3)oc2C)nc(C)n1	nt	nt	nt	2.8%	-15.6%	nt
COc1cc(C(c2oc(CO)cc(=O)c2O)c2oc(CO)cc(=O)c2O)cc(OC)c1OC	-5.8%	?	-7.7%	nt	nt	i
CC1(C)Cc2c(C#N)c(NCc3ccco3)nc(-c3ccco3)c2CO1	-4.0%	?	-31.9%	-9.3%	nt	i
O=C(c1ccc(O)c(Cl)c1)N1CCN(S(=O)(=O)c2ccccc2)CC1	-3.0%	?	-25.3%	-6.8%	-0.9%	i
O=C1c2ccccc2NC(c2ccccc2OCc2ccccc2)N1Cc1ccco1 (configuration not stated)	nt	nt	nt	-6.4%	6.3%	nt
CCCCCN(C(=O)NC(=O)Nc1ccccc1C)S(=O)(=O)c1ccccc1	0.0%	?	-10.9%	-23.0%	-23.1%	i
SMILES	AmpC detergent	SARS PLpro yeast-1	AmpC no deterg	Vaccinia Venus	VACV mCherry inh	SARS PLpro yeast-2
Cc1ccc(N=C2C(=S)N(c3ccc(C)cc3)C(=N)N2/N=C/c2ccc(Cl)cc2)cc1	?	11.2µM*	-38.2%	nt	nt	+
COc1cccc(/C=N/NC(=O)CSc2ccccc2C)c1O	-7.6%	22.4µM*	-21.8%	?	?	+
COc1cc(=O)n2c(c1C(=O)NCc1nonc1C)CCN(Cc1c[nH]c3ccccc13)CC2	nt	nt	nt	-8.7%	-7.5%	nt
COc1cccc(-c2ccc(C3=CC(=O)CC(C)(C)C3=O)cc2)c1OC	nt	nt	nt	4.3%	i	nt
Cc1cc(C)nc(SCc2ccc(C(=O)N/N=C/c3cccc(O)c3O)cc2)n1	-12.6%	3.16µM*	-45.4%	?	8.91µM*	+
Cn1c(=O)c2c(nc(SCc3nc(N)nc(N4CCCCC4)n3)n2C)n(C)c1=O	?	?	-5.8%	-7.1%	2.3%	i
CCOC(=O)N1CCN(CCC(=O)Nc2ccccc2OC)CC1	-0.7%	?	-9.8%	-24.0%	?	i
Cc1cc(Cl)ccc1NC(=O)NC1CCN(S(=O)(=O)c2ccc(F)cc2)CC1	3.6%	?	-25.8%	-24.8%	?	?
O=[N+]([O-])c1cc(S(=O)(=O)NCCN2CCOCC2)ccc1Sc1nnnn1-c1ccccc1	?	16.7%	127.3%	?	?	nt
CC1CC(C)(C)NC(=S)N1CC(=O)N(C)Cc1ccccc1 (configuration not stated)	-4.3%	?	-15.9%	-5.9%	-12.0%	i
COc1ccccc1N1CCN(c2nc(CNC(=O)C3CCOC(C)(C)C3)nc3ccccc23)CC1 (configuration not stated)	nt	nt	nt	-8.5%	-11.7%	nt
Nc1c(Cl)ncnc1N/N=C/c1ccc2ccccc2n1	4.3%	nt	-18.9%	?	2.82µM*	i
O=C(NC1CC1)[C@@H]1C[C@@H](Sc2nc3ccccc3[nH]2)CN1CC1CCCCC1	nt	nt	nt	-14.7%	-23.7%	nt
CC(=O)Nc1ccc(NC(=O)CN2C(=O)NC3(CCCCCCC3)C2=O)cc1	nt	-16.3%	-24.8%	-11.8%	-16.3%	nt
Cc1cccc(-c2cnc(C)nc2C2CCCN(C(=O)c3cccc(Cn4cccn4)c3)C2)c1 (configuration not stated)	nt	nt	nt	1.0%	-7.7%	nt
Oc1ccc(Cl)c(Cl)c1	2.8%	-1.1%	-20.5%	-13.3%	i	nt
Cc1nn(-c2ccccc2)c(C)c1/C=N/NC(=O)CSc1nnc(SCc2ccccc2Cl)s1	17.6%	?	15.7%	-18.2%	-13.4%	+
